Data reported in PubChem BioAssay.
The source made the active and inactive calls. Unless noted, how the calls were made is not given here.

What was measured:
[1] = HepG2 liver cancer cell viability effects, profiling panel, resazurin fluorescence, 24 h, PK04 Diversity Set (AID 1172); conditions: higher = more signal
[2] = basal S. cerevisiae growth modulation, no modifier, primary screen, OD600, strain BY4716, 24 h, basal condition (AID 1173); conditions: OD600, 24 h, higher = more signal, called active from +8 up or from −8 down
[3] = MM1S myeloma cell viability, profiling panel, resazurin fluorescence, basal, 24 h, PK04 Diversity Set (AID 1174); conditions: higher = more signal, called active from +8 up or from −8 down;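 further: MM1S multiple myeloma cell line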
[4] = target: Dihydroorotate dehydrogenase (quinone), mitochondrial (Plasmodium falciparum (isolate 3D7)) (UniProt Q08210); assay: PfDHODH enzyme inhibitors, primary screen, biochemical, C-terminal His tag, absorbance 600 nm (AID 1175); conditions: DCIP absorbance 600 nm, higher = more signal, called active from +8 up or from −8 down;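 further: recombinant parasite enzyme with a five histidine tag at its C terminus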
[5] = P. aeruginosa biofilm formation inhibitors, primary screen, strain PAO1, LB-PBS medium, absorbance 600 nm (AID 1176); conditions: P. aeruginosa PAO1 growth/biofilm, A600, 12 h; higher = more signal
[6] = S. cerevisiae RM11-1a growth modifiers, primary screen, strain RM11-1a, OD600, basal, 24 h (AID 1177); conditions: OD600, 24 h, higher = more signal, called active from +8 up or from −8 down;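 further: cultures grown under basal conditions with no added stressor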
[7] = E. coli acrAB mutant growth effects, primary screen, E. coli filamentation inducers, strain DRC39, OD650, 24 h (AID 1178); conditions: higher = more signal, called active from +8 up or from −8 down;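 further: growth measured as culture turbidity by optical density at 650 nm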
[8] = E. coli acrAB mutant growth effects, primary screen, E. coli filamentation inducers, strain DRC39, OD650, 48 h (AID 1179);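 further: screen aims at cell division blockers that make cells filament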; conditions: E. coli DRC39 delta-acrAB growth, higher = more signal, called active from +8 up or from −8 down
[9] = RPMI8226 myeloma cell viability, profiling panel, resazurin fluorescence, basal, 24 h, PK04 Diversity Set (AID 1180); conditions: higher = more signal;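 further: RPMI8826 multiple myeloma cell line at 5000 cells per well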
[10] = target: E3 ubiquitin-protein ligase XIAP (Homo sapiens) (UniProt P98170); assay: XIAP binders, primary screen, biophysical, small-molecule microarray, fluorescence 635 nm (AID 1181); conditions: small-molecule microarray binding, higher = more signal;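 further: score merges 667 nm emission and signal to noise over triplicate slides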
[11] = test system: XIP peptide (Xip251-270) binding; assay: small-molecule binders of XIP peptide, primary screen, biochemical, small-molecule microarray, fluorescence 635/667 nm, 0.1 µg/mL protein (AID 1182); conditions: fluorescent protein binding, 635 nm, higher = more signal, called active from +8 up or from −8 down
XIP peptide (Xip251-270) = assay: small-molecule binders of XIP peptide, primary screen, biochemical, small-molecule microarray, fluorescence 635/667 nm, 0.5 µg/mL protein (AID 1183); conditions: small-molecule microarray binding, fluorescence 635 nm; higher = more signal
[12] = Plasmodium falciparum growth inhibition, primary screen, strain 3D7, DAPI fluorescence, 100 nL (AID 1184);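 further: parasites grown inside human red blood cells in medium with human serum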; conditions: P. falciparum 3D7 growth, 3 d, higher = more signal
[13] = target: Homeobox protein Hox-A13 (Mus musculus) (UniProt Q62424); assay: inhibitors of HoxA13-DNA binding, primary screen, biochemical, fluorescence polarization, labeled oligonucleotide (AID 1185); conditions: 15 min, higher = more signal, called active from +8 up or from −8 down
[14] = inhibitors of hydroxyurea-induced Chk1 phosphorylation, primary screen, imaging, HeLa, phospho-Chk1 antibody, percent positive cells (AID 1186); conditions: hydroxyurea-induced phospho-Chk1 immunofluorescence imaging, higher = more signal
[15] = inhibitors of hydroxyurea-induced Chk1 phosphorylation, primary screen, imaging, HeLa, phospho-Chk1 nuclear intensity (AID 1187); conditions: hydroxyurea-induced phospho-Chk1 immunofluorescence imaging, higher = more signal

Chain of Homeobox protein Hox-A13 (Mus musculus) (Q62424 whole entry, looked up): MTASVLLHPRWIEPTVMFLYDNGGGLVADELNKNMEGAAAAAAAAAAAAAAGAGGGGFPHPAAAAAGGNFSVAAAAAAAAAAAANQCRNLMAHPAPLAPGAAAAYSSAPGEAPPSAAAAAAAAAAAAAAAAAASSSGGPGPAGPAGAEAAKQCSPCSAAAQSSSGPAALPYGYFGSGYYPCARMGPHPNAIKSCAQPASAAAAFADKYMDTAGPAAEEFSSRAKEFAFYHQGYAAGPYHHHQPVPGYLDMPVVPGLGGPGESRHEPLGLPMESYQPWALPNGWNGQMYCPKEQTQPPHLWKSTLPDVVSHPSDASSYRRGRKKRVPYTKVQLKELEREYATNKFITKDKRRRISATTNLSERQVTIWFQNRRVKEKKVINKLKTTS
Chain of Dihydroorotate dehydrogenase (quinone), mitochondrial (Plasmodium falciparum (isolate 3D7)) (Q08210 whole entry, looked up): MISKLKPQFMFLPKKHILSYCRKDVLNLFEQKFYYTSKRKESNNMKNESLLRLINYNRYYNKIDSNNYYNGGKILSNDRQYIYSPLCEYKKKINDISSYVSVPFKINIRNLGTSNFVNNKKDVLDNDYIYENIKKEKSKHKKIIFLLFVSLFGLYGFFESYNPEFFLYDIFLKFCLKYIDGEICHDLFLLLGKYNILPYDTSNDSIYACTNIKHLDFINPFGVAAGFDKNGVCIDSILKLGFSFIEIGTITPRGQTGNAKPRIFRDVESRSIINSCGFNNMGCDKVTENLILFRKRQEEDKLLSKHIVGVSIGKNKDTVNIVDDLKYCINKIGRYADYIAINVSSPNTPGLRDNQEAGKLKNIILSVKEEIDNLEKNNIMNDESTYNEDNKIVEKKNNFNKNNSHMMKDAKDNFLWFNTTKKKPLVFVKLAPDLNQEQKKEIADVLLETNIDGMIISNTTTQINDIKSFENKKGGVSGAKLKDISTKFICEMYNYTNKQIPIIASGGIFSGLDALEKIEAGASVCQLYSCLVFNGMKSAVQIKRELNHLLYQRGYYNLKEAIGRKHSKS
Chain of E3 ubiquitin-protein ligase XIAP (Homo sapiens) (P98170 whole entry, looked up): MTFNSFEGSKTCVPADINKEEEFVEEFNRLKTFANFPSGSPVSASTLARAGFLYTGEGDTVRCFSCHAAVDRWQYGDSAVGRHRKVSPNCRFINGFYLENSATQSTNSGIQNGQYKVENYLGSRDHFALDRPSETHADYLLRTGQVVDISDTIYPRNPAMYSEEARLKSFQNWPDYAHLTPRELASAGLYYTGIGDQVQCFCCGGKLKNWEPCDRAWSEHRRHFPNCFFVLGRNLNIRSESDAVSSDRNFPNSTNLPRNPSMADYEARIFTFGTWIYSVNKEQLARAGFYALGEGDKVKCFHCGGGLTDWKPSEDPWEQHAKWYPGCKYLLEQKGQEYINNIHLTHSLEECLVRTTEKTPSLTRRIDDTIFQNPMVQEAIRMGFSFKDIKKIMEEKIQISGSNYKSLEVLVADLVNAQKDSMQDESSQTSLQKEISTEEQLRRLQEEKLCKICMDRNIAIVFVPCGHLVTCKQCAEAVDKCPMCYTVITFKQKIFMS

SMILES | z-score [1] | z-score [2] | z-score [3] | composite z-score [4] | z-score [5] | z-score [6] | z-score [7] | z-score [8] | z-score [9] | composite z-score [10] | composite z-score [11] | composite z-score (XIP peptide (Xip251-270)) | z-score [12] | z-score [13] | z-score [14] | z-score [15]
O=C1OCC=C[C@H]2OC34C=CCN(c5ccc6ccccc6c5)C(=O)[C@H]3N(CCO)C(=O)[C@@H]4[C@@H]12 (some centres undefined) | -0.147 | -0.204 (inactive) | 0.0073 (inactive) | -1.47 (inactive) | -0.649 (inactive) | 0.195 (inactive) | -0.246 (inactive) | -0.118 (inactive) | 0.403 | 0.0896 | 0.594 (inactive) | 0.605 | 0.666 | -5.78 (inactive) | 0.0775 (inactive) | 0.219 (inactive)
CC(=O)NCCCC[C@@H]1NC(=O)[C@@H]2C[C@H](C(=O)NCCCCCC[N+](C)(C)C)[C@H](c3cccc(OCCO)c3)N2C1=O | -0.29 | 1.05 (inactive) | -0.147 (inactive) | -0.908 (inactive) | 0.118 (inactive) | 1.44 (inactive) | -0.119 (inactive) | -0.42 (inactive) | -0.536 | -0.36 | 1.52 (inactive) | 0.345 | 0.129 | -4.94 (inactive) | -0.502 (inactive) | -0.0493 (inactive)
C=CCC(OC(C)=O)[C@@H]1[C@@H](N(Cc2ccc(-c3ccccc3)cc2)C(=O)c2ccc(C)cc2)c2cc(OCCCO)ccc2N1C(=O)Cc1ccc(OC)cc1 (some centres undefined) | 0.989 | -0.397 (inactive) | 1.02 (inactive) | -1.17 (inactive) | -0.312 (inactive) | -1.65 (inactive) | -0.104 (inactive) | 0.393 (inactive) | 0.72 | -0.165 | 0.0129 (inactive) | 0.703 | -1.18 | -0.664 (inactive) | -0.793 (inactive) | -0.677 (inactive)
COc1ccccc1CN1C(=O)c2ccccc2[C@](Cc2ccccc2I)(C(=O)NC2CC2)[C@@H]1c1ccc(CO)cc1 | -0.246 | 0.329 (inactive) | -0.185 (inactive) | 0.629 (inactive) | 0.0714 (inactive) | 1.66 (inactive) | 0.127 (inactive) | 0.877 (inactive) | -0.198 | 0.591 | -0.259 (inactive) | 0.823 | -2.22 | -4.79 (inactive) | -0.145 (inactive) | 0.548 (inactive)
[N-]=[N+]=Nc1ccccc1[C@H]1OC(c2ccc(OCCCO)cc2)=N[C@@]1(CCS(=O)(=O)c1ccccc1)C(=O)N1CCOCC1 | -0.512 | 0.917 (inactive) | -1.45 (inactive) | 0.499 (inactive) | 1.75 (inactive) | 1.45 (inactive) | 0.713 (inactive) | 0.187 (inactive) | -1.33 | 0.389 | 1.72 (inactive) | 0.562 | -2.04 | -1.14 (inactive) | -0.0149 (inactive) | 0.0382 (inactive)
O=[N+]([O-])c1ccc(C[n+]2ccc(CCCO)cc2)o1 | -1.32 | -7.77 (inactive) | -1.27 (inactive) | 0.403 (inactive) | 0.0214 (inactive) | 0.379 (inactive) | -1.4 (inactive) | -0.841 (inactive) | -0.211 | 0.905 | 0.46 (inactive) | 0.968 | -1.28 | -2.88 (inactive) | -0.0644 (inactive) | 0.492 (inactive)
CC(C)NC(=O)[C@@H]1c2ccccc2C(=O)N(C2CCCCC2)[C@H]1c1ccc(CO)cc1 | -0.208 | -0.63 (inactive) | -0.569 (inactive) | -0.131 (inactive) | 0.36 (inactive) | 0.052 (inactive) | 0.126 (inactive) | -0.0549 (inactive) | -0.374 | 0.0124 | 0.457 (inactive) | 0.254 | -0.361 | -2.65 (inactive) | -0.0625 (inactive) | -0.237 (inactive)
CCOC(=O)C[C@H]1[C@H](OC(=O)c2cc3ccccc3oc2=O)[C@@H](NC(=O)c2ccc3ccccc3c2)c2cc(OCCCO)ccc2N1C(=O)c1ccccc1 | -0.438 | -1.31 (inactive) | -0.382 (inactive) | -2.91 (inactive) | -0.647 (inactive) | -0.283 (inactive) | -0.464 (inactive) | -1.03 (inactive) | -0.486 | 0.0871 | 0.126 (inactive) | 0.218 | -2.17 | 0.287 (inactive) | 0.371 (inactive) | 0.632 (inactive)
COc1ccc([Si](C)(C)[C@H]2[C@H](CC(=O)N3Cc4ccccc4C[C@H]3CO)O[C@@]3(C(=O)N(Cc4cccc(I)c4)c4ccccc43)[C@@H]2C)cc1 | -0.779 | -1.08 (inactive) | -2.22 (inactive) | -1.01 (inactive) | 1.13 (inactive) | 1.55 (inactive) | 0.517 (inactive) | -0.152 (inactive) | -1.59 | -0.157 | -0.276 (inactive) | 0.287 | -2.37 | -2.66 (inactive) | -1.22 (inactive) | -0.541 (inactive)
O=C1c2ccccc2[C@](Cc2ccccc2I)(C(=O)O)[C@H](c2ccc(CO)cc2)N1Cc1ccccc1C(F)(F)F | 1.02 | -0.874 (inactive) | 0.283 (inactive) | 0.833 (inactive) | -0.0528 (inactive) | 0.893 (inactive) | -0.0217 (inactive) | -0.0555 (inactive) | 0.0019 | 0.12 | 0.185 (inactive) | 0.506 | 0.33 | -5.85 (inactive) | -0.344 (inactive) | -0.572 (inactive)
C[N+](C)(C)CCCC[C@@H]1NC(=O)[C@@H]2C[C@H](C(=O)NCCCCCCNC(=O)CS)[C@H](c3cccc(OCCO)c3)N2C1=O | 0.0265 | 0.159 (inactive) | -0.0664 (inactive) | 0.092 (inactive) | -0.117 (inactive) | -0.18 (inactive) | 0.253 (inactive) | 0.832 (inactive) | 0.24 | 0.131 | 0.339 (inactive) | 0.623 | -0.198 | -3.62 (inactive) | -0.38 (inactive) | -0.386 (inactive)
Cc1ccc(S[C@]2(C(=O)NCCN3CCOCC3)CC(=O)N(C3CCCCC3)[C@@H]2c2ccc(CO)cc2)cc1 | 0.375 | 0.436 (inactive) | 0.511 (inactive) | 0.113 (inactive) | 0.186 (inactive) | -0.463 (inactive) | 0.048 (inactive) | -0.483 (inactive) | 0.838 | 0.0024 | -0.202 (inactive) | 0.886 | -0.75 | -4 (inactive) | -0.0334 (inactive) | 0.206 (inactive)
[N-]=[N+]=NCc1ccccc1C[C@]1(C(=O)NCCN2CCOCC2)N=C(c2ccc(OCCCO)cc2)O[C@H]1c1ccccc1CN=[N+]=[N-] | 0.0176 | -2.56 (inactive) | 0.836 (inactive) | 1.31 (inactive) | 0.428 (inactive) | -1.95 (inactive) | 1.93 (inactive) | 0.844 (inactive) | 0.0688 | 0.0871 | 3.06 (inactive) | 0.578 | -2.67 | -2.59 (inactive) | -0.26 (inactive) | -0.787 (inactive)
Cc1cc(C)c(C(O)C2C=CC3C(=O)NC(=O)C3N2Nc2ccccn2)c(C)c1 (centres undefined) | -1.25 | 0.705 (inactive) | -1.78 (inactive) | 1.41 (inactive) | 0.9 (inactive) | 0.276 (inactive) | -0.579 (inactive) | -0.342 (inactive) | -0.68 | 0.203 | 0.702 (inactive) | 0.103 | -0.261 | -3.34 (inactive) | 0.321 (inactive) | -0.0098 (inactive)
